From PubChem
The list is not random: actives were taken first. Their share in the collection is about 0.9%.
PPARg SRC3 recr: promotes SRC-3 coactivator recruitment by human PPARgamma | P37231 | biochemical PPARgamma/SRC-3 coactivator recruitment assay | activation, % at 8 µM | 0.26% of 200,000 active | AID 731; in the data active means activation above about 23%
Target sequence (P37231 whole entry, looked up): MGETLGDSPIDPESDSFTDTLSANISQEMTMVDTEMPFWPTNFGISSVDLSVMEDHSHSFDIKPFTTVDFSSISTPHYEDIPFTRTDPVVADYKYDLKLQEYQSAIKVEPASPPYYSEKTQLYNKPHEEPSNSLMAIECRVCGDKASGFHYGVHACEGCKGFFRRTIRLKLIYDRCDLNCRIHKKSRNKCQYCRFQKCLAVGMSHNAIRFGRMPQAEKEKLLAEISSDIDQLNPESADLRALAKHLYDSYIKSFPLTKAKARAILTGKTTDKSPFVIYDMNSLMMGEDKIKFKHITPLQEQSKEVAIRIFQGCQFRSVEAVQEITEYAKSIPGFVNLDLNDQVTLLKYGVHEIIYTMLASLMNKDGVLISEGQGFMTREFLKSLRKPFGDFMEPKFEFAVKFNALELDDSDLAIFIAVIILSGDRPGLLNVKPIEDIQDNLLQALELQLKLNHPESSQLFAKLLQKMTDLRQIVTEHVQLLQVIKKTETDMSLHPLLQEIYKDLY
PPARg SRC-2 ag: agonists of SRC-2 recruitment by human PPARgamma; P37231; PPARgamma LBD-SRC-2 recruitment, biochemical; activation, % at 8 µM; 0.34% of 200,000 active; AID 1032; in the data active means activation above about 22%
TR-FRET SRC-2 ct: flags TR-FRET format artefacts in PPARgamma SRC-2 recruitment agonist screen | TR-FRET artefact counter-screen; active compounds read high | TR-FRET ratio at 8 µM | 0.4% of 200,000 active | AID 1049
SRC1 TRFRET art: counter-screen for PPARgamma SRC-1 recruitment agonists: TR-FRET artefact; 0.34% of 99,000 active; TR-FRET detection artefact counter-screen, emission ratio; active compounds read high; TR-FRET ratio at 8 µM; in the data active means TR-FRET ratio above about 2300
PPARg SRC1 recr: agonists of human PPARgamma SRC-1 coactivator recruitment; AID 631; PPARgamma-SRC-1 coactivator recruitment biochemical assay; activation, % at 8 µM; P37231; 0.41% of 200,000 active; in the data active means activation above about 19%
SRC3 TRFRET art: flags TR-FRET format artefacts in PPARgamma SRC-3 recruitment agonist screen | 0.39% of 99,000 active | TR-FRET artefact counter-screen, PPARgamma/SRC-3 format; active compounds read high | TR-FRET ratio at 8 µM
Hits are given with their value; . = inactive; / = no result given. Unless noted, no stated cut-off is given here; in the data, active means TR-FRET ratio above about 2000; inactive means the rest.

SMILES	PPARg SRC3 recr	PPARg SRC-2 ag	TR-FRET SRC-2 ct	SRC1 TRFRET art	PPARg SRC1 recr	SRC3 TRFRET art
COc1ccccc1/C=N/NC(=O)c1ccc(Br)cc1	.	.	.	2364	.	.
CCOC(=O)/C(C#N)=C\N(C)C	.	.	.	/	.	/
CC(OC(=O)C1=Cc2ccccc2OC1)C(=O)NC(C)(C)C (configuration not stated)	.	.	.	.	.	.
CCOc1cccc2cc(C(=O)Nc3ccccc3-c3ccccc3)c(=O)oc12	.	.	.	.	.	.
CC(=O)Nc1cccc(NC(=O)c2cc(-c3cccnc3)nc3ccc(Br)cc23)c1	.	.	.	/	.	/
CC(NC(=O)COc1ccccc1)C(c1ccccc1)N1CCN(C)CC1 (configuration not stated)	.	.	.	2331	.	.
CC(=O)c1ccc(NC(=O)COC(=O)c2ccccc2N=Nc2ccc(N(C)C)cc2)cc1	.	.	.	2419	.	.
N#CC(=C1N=c2ccccc2=N1)c1c(O)[nH]c2ccccc12	.	.	.	/	.	/
COc1cccc(NC(=S)/C(=C(\[O-])c2ccc(OC(F)F)cc2)[n+]2ccccc2)c1	.	.	1987	.	.	.
CCn1c(=O)cc(OCC(=O)Nc2ccc(C)cn2)c2ccccc21	.	.	.	/	.	/
Cc1nc2ccc(-c3nc4ccc(N)cc4[nH]3)cc2[nH]1	.	.	.	.	.	2163
CCN(CC)S(=O)(=O)c1cccc(NC(=O)COC(=O)c2n[nH]c(=O)c3ccccc23)c1	.	.	.	.	22	.
N#CC(c1nc2ccccc2nc1N1CCCC1)S(=O)(=O)c1ccccc1 (configuration not stated)	.	.	.	/	.	/
CCOC(=O)CS(=O)(=O)c1ccc(O)cc1	.	.	.	.	21	.
Cc1cc(C(=O)Nc2cccc3cccnc23)ccc1[N+](=O)[O-]	.	.	.	.	.	.
Cc1cc(C)cc(NC(=O)C(=O)NCCCN2CCOCC2)c1	.	.	.	.	.	.
Cc1cc(C)c(S(=O)(=O)NCCn2c(C)cc3ccccc32)c(C)c1	.	.	2078	/	.	/
CC(C)C(=O)N1C2CCC1CC(O)(c1ccc(F)cc1)C2 (configuration not stated)	48.0	.	.	/	.	/
COc1ccc(/C=N/NC(=O)c2ccc(Br)cc2)c(OC)c1	.	.	.	.	.	.
COc1cccc(C(=O)NCc2ccc3c(c2)cc(C)n3C)c1	.	.	2069	2604	.	2355
COc1cc(-c2nc(-c3ccccc3)c(-c3cccs3)[nH]2)cc(OC)c1OC	.	.	.	/	.	/
Cc1cc(C)cc(-n2c(C)cc(/C=N/NC(=O)c3ccncc3)c2C)c1	.	.	1986	.	.	.
N#Cc1c(N)nc(SCC(=O)NCc2ccc3c(c2)OCO3)c(C#N)c1-c1cccs1	.	.	.	/	.	/
COCCSc1ccccc1C(=O)N1CCOCC1	.	.	.	/	.	/
COc1ccc(/C(N)=N/OC(=O)CN(C)S(=O)(=O)c2ccccc2)cc1	.	.	.	.	.	.
SMILES	PPARg SRC3 recr	PPARg SRC-2 ag	TR-FRET SRC-2 ct	SRC1 TRFRET art	PPARg SRC1 recr	SRC3 TRFRET art
O=C(CSc1ccccc1)NCCCN1CCOCC1	.	.	.	/	.	/
CN(C)c1ccc(N=C/C=C2\N(C)c3ccccc3C2(C)C)cc1	27.9	.	.	/	.	/
CC(C)(C)c1ccc(OCc2ccc(C(=O)N3CCOCC3)o2)cc1	.	25	2010	.	.	.
O=C(CSc1ccc2nnc(-c3ccccn3)n2n1)NCc1ccc2c(c1)OCO2	.	28	1984	/	.	/
COc1cccc(NC(=O)Cc2nc(-c3ccccc3)sc2-c2ccc(C)cc2)c1	.	.	2590	3241	.	3358
CCc1ccc(N2CSC3=C(C#N)C(c4cccs4)CC(=O)N3C2)cc1 (configuration not stated)	.	35	2462	.	.	.
COc1cccc(C2C(C(=O)c3cc4ccccc4o3)=C(O)C(=O)N2CCN(C)C)c1OC (configuration not stated)	28	.	.	/	.	/
CNC(=S)N1N=C(c2ccc(C)cc2)CC1c1ccc(N(C)C)cc1 (configuration not stated)	.	.	.	2359	.	2431
Cc1ccc(N2C(=O)CSC2c2cccs2)cc1 (configuration not stated)	.	.	.	/	.	/
